High-throughput results (PubChem BioAssay)
Shown are actives, neighbours in structure and some others; about 3.2% of the full set was active somewhere.
TcdB inh: inhibitors of Clostridioides difficile toxin B glycohydrolase; 350,000 compounds, 0.24% hits; inhibition, % at 9.99 µM; TcdB glycohydrolase enzymatic assay, plate reader; P18177; in the data active = inhibition above about 10%
Yp Topo-I inh: Y. pestis Topo-I inhibition via cleavage products. Y. pestis Topo-I cleavage product accumulation, plate reader. activity, % at 10 µM. 360,000 compounds, 0.064% hits; in the data active = activity above about 50%, passing the limit was not always enough
PrPC surface inh: reduces human prion protein on the cell surface. cell surface PrPC, TR-FRET read-out. 370,000 compounds, 0.43% hits. P04156. inhibition, % at 13.8 µM; in the data active = inhibition above about 24%; also: 0% = median of the test wells and 100% = reference compound wells
GDH-TPI counter: counter-screen for M. tuberculosis FBA inhibitors: GDH-TPI coupled enzymes; AID 588335; 360,000 compounds, 1.2% hits; inhibition, % at 4.8 µM; GDH-TPI coupled enzyme counterscreen, NADH absorbance; in the data active = inhibition above about 30%;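 also: 0% = DMSO wells and 100% = wells lacking the enzyme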
FBA Mtb inh: Mtb fructose-bisphosphate aldolase inhibition. inhibition, % at 1 µM. P9WQA3. purified M. tuberculosis FBA, fluorescence read-out. 360,000 compounds, 2.3% hits; in the data active = inhibition above about 27%;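 also: 0% = vehicle and 100% = reference inhibitor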
Starred values were filed as active, the others as inactive; . = no result shown; + = active, no number.

SMILES	TcdB inh	Yp Topo-I inh	PrPC surface inh	GDH-TPI counter	FBA Mtb inh
CCOC(=O)[C@@H]1[C@H]2COc3ccc(Br)cc3[C@H]2N2C(=O)N(c3ccc(Br)cc3)C(=O)[C@]12C	0.7	9.0	5.6	7.6	3.4
O=[N+]([O-])c1cccc(/C=N/Nc2nccnc2Cl)c1	.	2.2	-31.7	37.2*	1.0
C[C@H](CO)N1C[C@H](C)[C@H](CN(C)S(=O)(=O)c2ccc(C#N)cc2)Oc2ncc(/C=C/c3ccccc3)cc2C1=O	-0.5	.	.	.	.
N#Cc1ccc(-c2ccc3c(c2)[C@@H]2[C@@H](CCN2S(=O)(=O)c2cccc(F)c2)[C@@H](CO)N3)cc1	-1.3	.	.	.	.
Nc1nc(SCC(=O)N2N=C3/C(=C/c4ccco4)CCCC3C2c2ccco2)n[nH]1 (stereo unspecified)	.	13.3	1.3	34.8*	3.9
COc1ccc(NC(=O)N(C)C[C@H]2Oc3ccc(NC(=O)Cn4cnnn4)cc3CC(=O)N([C@@H](C)CO)C[C@H]2C)cc1	-0.1	.	.	.	.
O=C(N/N=C/c1cc(Br)c(O)c(Br)c1)c1cc2c(ccc3ccccc32)o1	1.6	-7.5	3.7	32.6*	4.7
N#C[C@H]1[C@@H](c2ccccc2)[C@H](CO)N1C(=O)c1cc(Cl)cc(Cl)c1	0.3	.	.	.	.
CC(=O)Nc1ccc2nc(NC(=O)c3cccs3)sc2c1	0.3	4.3	4.9	53.1*	-2.2
CC(C)n1c(O)c(C=NCc2ccccc2)c(=O)[nH]c1=S	3.7	0.3	-4.2	39.9*	-4.3
CNC(=O)C[C@H]1CC[C@@H]2[C@H](COc3ccc(NS(=O)(=O)c4ccccc4C)cc3C(=O)N2C)O1	12.4*	.	.	.	.
Cn1cc(/C=N/NC(=O)c2cccc([N+](=O)[O-])c2)c2ccccc21	.	-16.3	-6.4	36.7*	-1.1
O=C1CCC/C1=C/Nc1cccc(F)c1	-0.9	1.1	4.9	34.6*	-1.0
CO[C@@H]1CN(C)C(=O)c2cc(NC(=O)C3CC3)ccc2OC[C@H](C)N(C(=O)c2ccncc2)C[C@H]1C	-0.7	.	.	.	.
CN(C)c1ccc(-c2nc3ccccc3c(=O)[nH]2)cc1	-0.3	8.7	-0.2	73.7*	1.7
C[C@@H]1CN([C@H](C)CO)C(=O)c2cc(NC(=O)CCN3CCOCC3)ccc2O[C@H]1CN(C)C(=O)Nc1ccc(C(F)(F)F)cc1	-6.4	.	.	.	.
Cc1noc(C)c1S(=O)(=O)Nc1ccc2c(c1)C(=O)N([C@H](C)CO)C[C@@H](C)[C@H](CN(C)S(=O)(=O)c1ccc(Cl)cc1)O2	0.5	.	.	.	.
COc1ccc2c(COC(=O)CNS(=O)(=O)c3ccccc3)cc(=O)oc2c1	-0.4	7.8	7.8	13.7	118.6*
N#Cc1ccc(-c2cn3c(n2)SCC3)cc1	-1.3	-0.1	-2.9	4.3	+
C[C@@H]1CN([C@H](C)CO)C(=O)c2cccc(NC(=O)c3ccncc3)c2O[C@@H]1CN(C)C(=O)NC1CCCCC1	1.5	.	.	.	.
COc1ccc(-c2oc3cccnc3c2C#CC2(O)CCCCC2)cc1	0.9	30.5	-3.1	34.5*	+
COc1ccc(C#Cc2cnc3c(c2)C(=O)N([C@H](C)CO)C[C@@H](C)[C@H](CN(C)C(C)=O)O3)cc1	-1.7	.	.	.	.
O=C(Cc1cc(=O)oc2cc(O)ccc12)NN=Cc1ccc(N(CCCl)CCCl)cc1	1.4	11.3	-10.2	55.5*	182.4*
Cn1cnc(S(=O)(=O)N2CC[C@@H]3[C@H]2c2cc(C#Cc4ccc(F)cc4)ccc2N[C@@H]3CO)c1	0.1	.	.	.	.
CN(C(=O)CSC1=NCCS1)c1ccccc1	.	5.2	10.0	2.3	-1.2
SMILES	TcdB inh	Yp Topo-I inh	PrPC surface inh	GDH-TPI counter	FBA Mtb inh
CO[C@H]1CN(C)C(=O)c2cc(NC(=O)NC(C)C)ccc2OC[C@@H](C)N(C)C[C@H]1C	-0.5	.	.	.	.
Cn1nc(C(=O)OCc2ccccc2F)c2ccccc2c1=O	-0.2	10.4	12.1	-4.4	0.7
COc1ccc2cc3cc(C(=O)NCc4ccccn4)oc3nc2c1	0.4	-1.1	-21.8	27.3	+
CC(C)NC(=O)N(C)C[C@H]1Oc2ncc(-c3ccc(C(=O)N(C)C)cc3)cc2C(=O)N([C@@H](C)CO)C[C@@H]1C	0.5	.	.	.	.
C[C@@H]1CN([C@@H](C)CO)C(=O)c2cccc(NS(=O)(=O)c3ccc(F)cc3)c2O[C@@H]1CN(C)C	0.8	.	.	.	.
Cc1ccc(S(=O)(=O)N2CCOCC2)cc1C(=O)NCCCN1CCCC1=O	10.6*	-3.0	0.0	5.4	3.9
CC(C)NC(=O)Nc1cccc2c1O[C@@H](CN(C)C(=O)Nc1ccc(F)cc1)[C@H](C)CN([C@H](C)CO)C2=O	-1.4	.	.	.	.
Cc1ccc(S(=O)(=O)n2c(C)nc3ccccc32)cc1	0.1	2.5	-2.3	0.0	-1.3
CCCn1c(-c2ccc[nH]c2=O)nc2ccccc21	1.4	-18.3	-3.9	3.0	151.5*
Cc1cc(=O)oc2cc(OCC(=O)NC3CCCCC3)c(Cl)cc12	1.0	-4.7	-6.2	8.2	9.8
N#C/C(=C\c1ccco1)C(=O)NCC1CCCO1 (stereo unspecified)	-1.1	-3.0	6.1	45.8*	-0.3
Cc1ccccc1-c1n[nH]c(=S)n1/N=C/C=C/c1ccco1	0.0	-14.3	-11.3	43.5*	-1.1
CC1CCC(NC(=O)c2cc(C3CC3)nn2-c2ccccc2)CC1 (stereo unspecified)	-0.1	40.2	-4.4	7.5	+
CCOC(=O)N1CCN(C(=O)c2cc3c(=O)[nH]c4ccccc4c3s2)CC1	1.8	-11.3	-3.5	13.4	10.0
COc1ccccc1OCCn1cc(/C=N/NC(=O)c2ccncc2)c2ccccc21	0.9	8.5	0.6	53.7*	-1.0
Cc1ccc(C(=O)CSc2nc(-c3ccccc3)ccc2C#N)cc1	.	0.1	-6.7	3.1	0.8
O=C(CN(C(=O)c1csnn1)c1ccccc1F)NCc1ccccc1	-1.1	3.0	1.8	3.0	4.6
COCC(=O)N(C)C[C@H]1Oc2cc(-c3ccc(OC)cc3)ccc2S(=O)(=O)N([C@@H](C)CO)C[C@H]1C	1.6	.	.	.	.
O=C(N/N=C/c1c(O)n(Cc2ccc(F)cc2)c(=O)[nH]c1=O)c1ccccc1O	5.5	-2.0	-3.2	50.6*	11.9
N#Cc1ccc(C(=O)Nc2nnc(-c3cccs3)o2)cc1	-0.1	-1.3	1.4	32.9*	0.0
O=C(/C(=C/c1ccc(Cl)cc1)c1nc2ccccc2[nH]1)c1cccs1	.	1.2	.	31.7*	-0.9
C=CCn1c(CC(=O)OC)csc1=Nc1ccc(C(C)=O)cc1	0.8	5.9	-4.1	30.8*	3.9
O=c1oc2c(CN3CCCCC3)c(O)ccc2c2c1CCCC2	.	5.2	1.0	23.7	+
O=C(O)c1cn(-c2ccccc2)nc1-c1ccncc1	.	-8.5	4.5	5.2	12.1
Cc1noc(C)c1NC(=O)Nc1ccc2c(c1)C(=O)N([C@H](C)CO)C[C@@H](C)[C@H](CN(C)C)O2	-0.9	.	.	.	.
NC(=O)c1cc2nc(-c3ccco3)cc(C(F)(F)F)n2n1	.	-3.0	-2.0	28.3	23.8
